# Test system: RARg homodimer (NR concentration 270 nM)
# Test: PBM binding z-score (relative to random genomic background probes); higher = stronger binding; sequences stand for … in GC…GCGATTGACAGCGTAGAATGAAGG
# How it was run: (§1)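 Binding z-scores take random background probes as their reference. They come from custom Agilent 4×180K protein-binding microarrays incubated 1 h with ligand-free nuclear receptor dimers, with antibodies against each partner (one per run) detecting binding. Scanned fluorescence was regression-normalized.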
row,Sequence,PBM binding z-score
1,TCGAGTAGGTTACGGGGTCATTCAGGGATGAAGA,4.05
2,CCGACTGGGTCAAAGGTTACCATACTCAGTACGA,4.13
3,CGTCCAAGGTCAATGTTAGGTCAGTGAAAGCATT,6.89
4,CAACCTAGGTCACGAAAGGTCAAAGTCGAATGAC,8.53
5,CGTCAAAGTTCACCTAAGGTAACGTAAAGCACGC,6.36
6,CCAGACAGGTGAAAGGTCACTCAGTCTGGTACGC,5.89
7,TTACCAAGGTGACCTGAGGTCGTTGATCCAACTC,2.35
8,CTCGAAAGGTCAGTTGAGGTGAGTATACGGATAA,7.89
9,CGTCCAAGGTCAGAGAGGTCATTGAATGCCGAGT,6.96
10,TAGCCTAGGTTATGCGGGCCAGTATAGTGTCGGC,0.272
11,CCTACTGTGCCATTCAGAGGTCATTGATCATATG,2.75
12,CAAACTAGGTCAAAGGTCAAAGTAGAGCCAACCA,7.32
13,CCGAGTAGGTTACGTGGGGGCATTCAGTGCGAAT,2.05
14,TTACCAAGGTCAGCTGAGGTCGTTGATCCAACTC,6.14
15,AGTCAAAATTCACTAGGTAACGTAAGATTCAGCT,0.425
16,GCATATAGGTAATTCAAGGTGAAAGTCCGATTGT,0.26
17,GATACAGGGTGAGCTAGAGGCCAGAGTATGGAAA,0.586
18,CCTAGCAGGCCAATCGGGGTCACTCAAGGCTTGA,3.43
19,ACTAGGTGGTCAGCTGAGGTCACACACAATTCGG,4.46
20,GCTTACGGGTCAAAGGTTAAAGCATGAATAGAAT,5.18

row,Sequence,PBM binding z-score
1,TCTAGTAGGTCACGGAGGTCACACACGACGGGTA,7.88
2,CCTACTGGGCCATTCAGAGGTTATTGATCATATG,0.495
3,CCTACTGGGCCACGTAAGGTCATTGATTCAGTGA,3.01
4,ACTAGTAGGTCAGCTGAGGTCACACACAATTCGG,7.1
5,CCTAGTTGGTCAAGCTCACACACGCTATAGGTAC,1.12
6,CCTTACGGGTCACTCCATGTTATAGCATCGGAGT,3.99
7,CCGAGTAGGTTACGAGGAGGCATTCAGTGCGAAT,0.522
8,TGAATGAAGTTAAAGATCAGGGAACGTGGCGTCG,0.00438
9,CGTCCAAGGTCAAAGGTCAGGGAAGAGATGACGG,8.2
10,CCGAGTAGGTTACGAGGCGGCATTCAGTGCGAAT,0.173
11,CAAACTAGGTCACCGTAAGGTCAAAGTCCGCATG,7.64
12,ACTAGCAGGTCAAGGGTCACTCAAGATTAGTCCG,6.42
13,ACTAGTGGGTCAGCTGAGGTCACACACAATTCGG,6.44
14,CCTTACGGGTCACTCAAGGTTATAGCATCGGAGT,4.38
15,TCGAGTAGGTTACGGCGGCATTCAGGGATGAAGA,0.134
16,ATATGTAGGTTAGAGTCATTCAGAAAGTAGGGAA,0.891
17,CGAACGAGGTCAGAACAGGACAGTGAAGGATGAT,4.76
18,CCTACTGGGGCACGAAAGGTCATTGATTCAGTGA,4.85
19,CCTACTGGGCCATCAGGTGATTGATATCAACGTT,0.41

# Test system: RXRa DBDmut IVT, anti-RXR (DBD mutation: RXRa K156A/R161A, NR concentration 90 nM)
# Test: as above
# How it was run: as §1
row,Sequence,PBM binding z-score
1,TCGAGTAGGTTACGGGGTCATTCAGGGATGAAGA,2.36
2,CCGACTGGGTCAAAGGTTACCATACTCAGTACGA,1.23
3,CGTCCAAGGTCAATGTTAGGTCAGTGAAAGCATT,3.6
4,CAACCTAGGTCACGAAAGGTCAAAGTCGAATGAC,2.31
5,CGTCAAAGTTCACCTAAGGTAACGTAAAGCACGC,4.67
6,CCAGACAGGTGAAAGGTCACTCAGTCTGGTACGC,1.18
7,TTACCAAGGTGACCTGAGGTCGTTGATCCAACTC,0.664
8,CTCGAAAGGTCAGTTGAGGTGAGTATACGGATAA,2.56
9,CGTCCAAGGTCAGAGAGGTCATTGAATGCCGAGT,3.6
10,TAGCCTAGGTTATGCGGGCCAGTATAGTGTCGGC,-0.93
11,CCTACTGTGCCATTCAGAGGTCATTGATCATATG,1.79
12,CAAACTAGGTCAAAGGTCAAAGTAGAGCCAACCA,2.8
13,CCGAGTAGGTTACGTGGGGGCATTCAGTGCGAAT,1.44
14,TTACCAAGGTCAGCTGAGGTCGTTGATCCAACTC,2.79
15,AGTCAAAATTCACTAGGTAACGTAAGATTCAGCT,0.24
16,GCATATAGGTAATTCAAGGTGAAAGTCCGATTGT,0.583
17,GATACAGGGTGAGCTAGAGGCCAGAGTATGGAAA,-0.965
18,CCTAGCAGGCCAATCGGGGTCACTCAAGGCTTGA,1.12
19,ACTAGGTGGTCAGCTGAGGTCACACACAATTCGG,0.949
20,GCTTACGGGTCAAAGGTTAAAGCATGAATAGAAT,2.07

row,Sequence,PBM binding z-score
1,TCTAGTAGGTCACGGAGGTCACACACGACGGGTA,2.43
2,CCTACTGGGCCATTCAGAGGTTATTGATCATATG,0.368
3,CCTACTGGGCCACGTAAGGTCATTGATTCAGTGA,0.502
4,ACTAGTAGGTCAGCTGAGGTCACACACAATTCGG,2.43
5,CCTAGTTGGTCAAGCTCACACACGCTATAGGTAC,0.623
6,CCTTACGGGTCACTCCATGTTATAGCATCGGAGT,1.59
7,CCGAGTAGGTTACGAGGAGGCATTCAGTGCGAAT,0.082
8,TGAATGAAGTTAAAGATCAGGGAACGTGGCGTCG,-0.803
9,CGTCCAAGGTCAAAGGTCAGGGAAGAGATGACGG,3.54
10,CCGAGTAGGTTACGAGGCGGCATTCAGTGCGAAT,0.159
11,CAAACTAGGTCACCGTAAGGTCAAAGTCCGCATG,2.47
12,ACTAGCAGGTCAAGGGTCACTCAAGATTAGTCCG,2.13
13,ACTAGTGGGTCAGCTGAGGTCACACACAATTCGG,1.74
14,CCTTACGGGTCACTCAAGGTTATAGCATCGGAGT,2.01
15,TCGAGTAGGTTACGGCGGCATTCAGGGATGAAGA,-0.00856
16,ATATGTAGGTTAGAGTCATTCAGAAAGTAGGGAA,0.428
17,CGAACGAGGTCAGAACAGGACAGTGAAGGATGAT,3
18,CCTACTGGGGCACGAAAGGTCATTGATTCAGTGA,0.748
19,CCTACTGGGCCATCAGGTGATTGATATCAACGTT,-0.814
